ALDH1A1 block: ALDH1A1 (human) enzyme inhibition. Potency, µM (series often up to 75.3 µM), for inactives: top-dose activity, negative = inhibition, most hits filed as inhibitors. Purified ALDH1A1, NADH fluorescence, propionaldehyde substrate. actives 7.3% (n = 220,000). P00352;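 further: potency means the concentration at half of the fitted maximal effect; plate controls were no enzyme wells and a reference inhibitor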
PNC inhibitor: inhibitors of perinucleolar compartment assembly | PC3M PTB-GFP, PNC prevalence imaging, 16 h; hits give low values | activity change (PNC), negative = inhibition, % at 10 µM | actives 3.1% (n = 140,000) | AID 2417;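 active means readout at or below -70, meaning at least 70% loss of cells showing the perinucleolar compartment, a nuclear body marking cancer cells; inconclusive means readout between -30 and a set limit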;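 further: plate controls were DMSO wells for no effect and camptothecin positive control wells for full effect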
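Read-out is percentage of cells bearing a perinucleolar compartment, from automated 20x imaging of fixed, Hoechst-stained PC3M PTB-GFP cells. Cells were seeded 4 h, then exposed 16 h to compound (23 nl of library stock) in duplicate plates.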
HTT cytoprotect: protects HTT-Q103 PC12 cells, measured by ATP. PC12 HTT-Q103 induced, cytoprotection, ATP luminescence, 40 h. Potency, µM (highest dose often 56.4 µM), for inactives: cytoprotection (ATP increase), actives largely listed as activators. actives 0.14% (n = 230,000); active means well fitted curve in the direction sought with a large enough effect; inconclusive means small, poorly fitted or top-dose-only effect, or another doubt; inactive means no such curve, though single readings can be large; an effect the other way counts as inactive or inconclusive; further: potency means the concentration at half of the fitted maximal effect; % of control where 0% means no effect; nearly all actives have a fitted effect of over 45% in size
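PC12 cells stably carrying ecdysone-inducible Htt exon 1 (Q103)–GFP were induced with 100 nM tebufenozide (final) alongside library compounds in a dose series. Cytoprotection was scored as retained ATP by ATPlite luminescence.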
HPGD inh: HPGD (human) dehydrogenase inhibition; P15428; purified HPGD, NADH fluorescence kinetic, PGE2 substrate; Potency, µM, for inactives: at the highest dose activity change, negative = inhibition, actives largely listed as inhibitors; actives 4.3% (n = 150,000); AID 894; further: potency means the concentration at half of the fitted maximal effect; on the % scale 0 is the no-effect control and ±100 the full control effect
Target sequence (P15428 whole entry, looked up): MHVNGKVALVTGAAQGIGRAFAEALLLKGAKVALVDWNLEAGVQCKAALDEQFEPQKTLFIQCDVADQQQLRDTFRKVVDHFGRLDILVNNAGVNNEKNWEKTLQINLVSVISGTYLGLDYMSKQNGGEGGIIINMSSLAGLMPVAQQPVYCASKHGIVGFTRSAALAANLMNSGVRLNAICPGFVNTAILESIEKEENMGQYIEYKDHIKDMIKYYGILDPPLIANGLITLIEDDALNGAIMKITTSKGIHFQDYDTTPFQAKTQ
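NADH formation kinetics: reaction with 30 uM PGE2 and 1 mM NAD+ (final), 20 nM enzyme, Tris-HCl pH 8 with Tween 20, after 15 min compound preincubation at room temperature. Fluorescence change, last versus first of five reads.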
HTT aggregate: inhibitors of mutant huntingtin aggregate formation in PC12 cells | PC12 HttQ103-GFP aggregates, Acumen cytometry, 40 h | actives 1.1% (n = 220,000) | Potency, µM (titrated, usually from 46.1 µM), for the others: at the highest dose activity change, negative = inhibition, usual class: inhibitors; active means well fitted curve in the direction sought with a large enough effect; inconclusive means small, poorly fitted or top-dose-only effect, or another doubt; inactive means no such curve, though single readings can be large; an effect the other way counts as inactive or inconclusive; further: potency means the concentration at half of the fitted maximal effect; on the % scale 0 is the no-effect control and ±100 the full control effect; nearly all actives have a fitted effect of over 60% in size
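Aggregate formation scored by laser-scanning cytometer (488 excitation, 500–530 emission) in lysed PC12 cells expressing Q103-GFP after 100 nM tebufenozide induction; library tested in dose series, with ATPLite reagent added in the multiplex.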
RGS12 GoLoco inh: RGS12 GoLoco-Gai1 interaction inhibition; P63096; Gai1:RGS12 GoLoco peptide FP, rhodamine, 10 min; Potency, µM (series often up to 61.6 µM), inactives show top-dose activity, negative = inhibition, most hits filed as inhibitors; actives 0.44% (n = 230,000); AID 880; active means well fitted inhibition curve with a large enough effect, not every such curve was filed as active; inactive means no such curve, though single readings can be large or run the other way; further: potency means the concentration at half of the fitted maximal effect; on the % scale 0 is the no-effect control and ±100 the full control effect; nearly all actives have a fitted effect of over 30% in size
Target sequence (P63096 whole entry, looked up): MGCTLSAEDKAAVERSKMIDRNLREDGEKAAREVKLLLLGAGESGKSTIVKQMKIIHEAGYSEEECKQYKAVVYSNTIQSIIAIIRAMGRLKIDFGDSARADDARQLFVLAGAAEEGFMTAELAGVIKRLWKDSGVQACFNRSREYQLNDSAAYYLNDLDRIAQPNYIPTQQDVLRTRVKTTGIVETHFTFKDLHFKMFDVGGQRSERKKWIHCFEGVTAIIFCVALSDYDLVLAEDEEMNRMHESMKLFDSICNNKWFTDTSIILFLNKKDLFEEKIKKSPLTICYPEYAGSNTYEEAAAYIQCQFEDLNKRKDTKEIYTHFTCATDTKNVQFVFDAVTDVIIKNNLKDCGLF
Numbers without * were called inactive; ? = inconclusive; . = no result shown; [ ] = remark or other dose. An excerpt weighted towards active compounds, which were near 11% of everything screened. Unless noted, the call rests on the fitted dose curve; in most records, active means well fitted inhibition curve with a large enough effect (not every such curve was filed as active); inconclusive means small, poorly fitted or top-dose-only effect, or another doubt; inactive means no such curve, though single readings can be large or run the other way.

SMILES	ALDH1A1 block	PNC inhibitor	HTT cytoprotect	HPGD inh	HTT aggregate	RGS12 GoLoco inh
COc1ccc(OCC#CCN2CC(C)OC(C)C2)cc1 (centres undefined)	6.3µM*	.	.	.	14%	-2%
CCOC(=O)c1c(NC(N)=O)sc(C)c1C	-12%	23	1%	-5%	-2%	13%
CC(=O)OC1CC[C@]2(C)C(CC(OC(C)=O)[C@]3(C)C2CC[C@@]2(C)C(c4ccoc4)OC(=O)C4O[C@]432)C1(C)C (some centres undefined)	-5%	.	-33%	-6%	.	2%
O=C(c1ccco1)c1nnn(Cc2ccccc2)c1-c1ccccc1	11µM*	?	1%	-11%	-22%	12%
CC(=O)c1c(C)[nH]c(C(=O)N2CCc3ccccc3C2)c1C	0%	84	-15%	18µM*	-3%	6%
Cc1ccnc(N2C(=O)c3cccc4c([N+](=O)[O-])ccc(c34)C2=O)c1	-8%	28	-2%[10 µM]	-22%	18µM*	-3%
O=C(N/N=C/c1cccnc1)c1cc(-c2cccs2)nc2ccccc12	?	-25	3%[10 µM]	?	-13%	3%
COC(=O)Cc1cn(-c2ncc(C(F)(F)F)cc2Cl)c2ccccc12	?	5	-8%[10 µM]	?	13%	19%
COc1ccc(CCNc2oc(COc3ccccc3)nc2C#N)cc1	?	19	?	-31%	-18%	10%
Oc1c(N=NC(=S)Nc2ccccc2F)c2ccccc2n1Cc1ccccc1Cl	?	.	-6%	.	-29%	15%
O=C1c2ccccc2-c2ccc(C(=O)N3CCOCC3)cc21	-4%	?	14%	11µM*	-1%	7%
S=C(NCc1ccco1)Nc1ccc(Cl)cc1Cl	-1%	33	10%[10 µM]	28µM*	-4%	-11%
Cc1ccc2cc(CN(Cc3ccc4c(c3)OCO4)Cc3nnnn3Cc3ccco3)c(=O)[nH]c2c1	14µM*	?	-10%[10 µM]	-28%	-4%	7%
Brc1ccc(C2Nc3cccc4cccc(c34)N2)o1	4.5µM*	8	4%	?	-14%	-27%
CCOC(=O)N1CCC(N2C(=O)c3ccccc3C2Nc2ccc(S(=O)(=O)N3CCCCC3)cc2)CC1 (centres undefined)	25µM*	.	-37%	.	10%	5%
COc1ccc(C(CC(=O)NCc2ccccc2)Sc2n[nH]c(-c3ccccc3)n2)cc1 (centres undefined)	9%	32	7%[10 µM]	7.9µM*	4%	-5%
O=C(CCS(=O)(=O)c1ccc(Br)cc1)Nc1cc(F)ccc1F	22µM*	17	4%[10 µM]	-2%	-8%	-1%
CCCCn1c(-c2cc(Cl)ccc2OC)n[nH]c1=S	?	47	-24%	28µM*	-15%	10%
COc1ccccc1-c1nnc(SC/C(O)=C(\C#N)c2nc3ccccc3[nH]2)n1C1CCCCC1	?	36	.	35µM*	1%	58%
O=C(Nc1ccc(NC(=O)C2CCCCC2)nc1)c1ccccn1	?	.	-7%[10 µM]	.	3%[9.22 µM]	15%
COC1/C=C/OC2(C)Oc3c(C)c(O)c4c(O)c(c(/C=N/N5CCN(C)CC5)c(O)c4c3C2=O)NC(=O)/C(C)=C/C=C/C(C)C(O)C(C)C(O)C(C)C(OC(C)=O)C1C (centres undefined)	-2%	.	25%[1.9 µM]	-16%	.	-3%
CC(C)NC(=O)CN1C(=O)C(=O)c2ccccc21	-5%	?	14%[10 µM]	-11%	10%	-7%
COc1ccc(N2CCN(C(=O)CN(c3ccccc3)S(C)(=O)=O)CC2)cc1	-1%	?	-13%[10 µM]	5%	-2%	-2%
Cc1cc(=O)[nH]c(SCC(=O)Nc2cccc(C(F)(F)F)c2)n1	0%	15	-4%	-14%	-25%	8%
C=C1c2ccccc2O[C@H](C(=O)OCC)[C@@H]1C1CCCCC1 (tested in a mixture with another compound)	?	.	-37%	?	.	-20%[88.7 µM]
SMILES	ALDH1A1 block	PNC inhibitor	HTT cytoprotect	HPGD inh	HTT aggregate	RGS12 GoLoco inh
CCNc1ncc2nc(-c3ccc(OC)cc3)c(=O)n(Cc3ccc(F)cc3)c2n1	?	.	23%	.	.	-1%
COc1cccc(C(c2c(NC(=O)c3ccccc3)sc(C)c2C)N2CCN(C)CC2)c1 (centres undefined)	-14%	?	-6%[10 µM]	-29%	-16%	-1%
Cc1cc(F)ccc1S(=O)(=O)N(C(=O)c1ccncc1)c1ccc(OC(=O)c2ccncc2)cc1	6%	.	12%	.	-10%	0%
O=C(/C=C/C=C/c1ccccc1)c1ccco1	28µM*	.	2%[10 µM]	.	14%[9.22 µM]	1%
COc1ccccc1OCCNC(=O)c1cccs1	14%	53	-2%	16µM*	1%	-10%
O=C(Nc1nnc(-c2ccco2)o1)c1ccc(S(=O)(=O)N2CCCC2)cc1	35µM*	.	-27%	.	-13%	-2%
COc1ccc(-c2nnc(SCC(=O)N3c4ccccc4Sc4ccccc43)o2)cc1	8%	-100*	28%[10 µM]	-13%	-3%	-4%
O=C(C1=C[C@H](c2ccccc2)C[C@H](OCc2ccc(CO)cc2)O1)N1CCCCCCC1	-13%	.	-9%[10 µM]	.	20%[9.22 µM]	-14%
Cn1cc(/C=C2/SC(=O)N(c3ccccc3)C2=O)c2ccccc21	13%	68	-5%	-9%	8%	-6%
Cc1nnc2n(-c3ccccc3)c(=O)c3c4c(sc3n12)CCCC4	-5%	35	.	-3%	45%	-3%
CN(C)CCn1c(=O)n(-c2cccc(Cl)c2)c(=O)c2c3c(sc21)CCCCC3	18%	.	-7%[10 µM]	.	-6%[9.22 µM]	4%
Cc1oc2c(c1C(=O)c1ccccc1)C(=O)C(=O)c1ccccc1-2	-8%	-7	-123%	?	?	5%
Cc1ccc(C(=O)c2no[n+]([O-])c2C(=O)c2ccc(C)cc2)cc1	0.5µM*	12	.	20µM*	?	-25%
CCn1c(NC(=O)Nc2cccc(C)c2C)cc2sccc21	-14%	10	-11%	-6%	1%	52%
O=c1cc(-c2cccc(O)c2)oc2ccc(O)cc12	?	.	-56%	7.1µM*	.	-11%
Cc1cccc(N(CC(=O)Nc2ccc(CC#N)cc2)S(C)(=O)=O)c1	3%	-84*	-2%	-4%	-3%	4%
O=C(O)c1ccc(NC(=S)NC(=O)c2cccc(COc3ccccc3)c2)cc1	3.5µM*	.	13%[10 µM]	.	13%[9.22 µM]	15%
CN(C)c1cc[n+](Cc2c(Cl)cccc2Cl)cc1	4%	-12	-39%[10 µM]	1%	8.9µM*	10%
CCCn1c(SCC(=O)c2cc(C)n(-c3ccc4c(c3)OCO4)c2C)n[nH]c1=O	-10%	-28	3.5µM*	-8%	-29%	1%
C[C@H]1Cc2c(-c3ccccc3)nc3c(c2CO1)CN(C(=O)C1CCCCC1)CC3	-1%[13.5 µM]	.	-2%[10 µM]	-4%	.	2%[14.2 µM]
COc1ccc(C2NC(=S)NC(C)=C2C(=O)c2ccccc2)cc1OC (centres undefined)	11µM*	-86*	32%[10 µM]	-13%	3%	3%

Screening data as filed in PubChem BioAssay.
